Assay results taken from PubChem BioAssay (NCI).
The panel holds about 83,000 compounds, 20% with a hit somewhere; the sample as a whole holds those more often.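 48-hour exposure, single concentration, 96-well plates; percent growth endpoint where 0 means no net growth. Active: below 10.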 Active and inactive are the calls of the source.

What follows are molecules tested on MDA-MB-468 breast (assay: NCI-60 one-dose screen, 48 h (100 = growth as untreated, 0 = no growth, -100 = all killed)). Conditions: 10 µM unless noted.

| Compound | growth |
| --- | --- |
| CC1(C)CN(c2cnc(C(=O)Nc3cc(F)cc4cccnc34)cn2)CCN1 | 17.8% (inactive) |
| Nc1c(C(=O)Nc2ccccc2)sc2nc3c(cc12)CCCCC3 | -9.1% (active) |
| O=C(NCCOCCOCCNc1cccc2c1C(=O)N(C1CCCNC1=O)C2=O)c1cc2c(o1)C(=O)c1ccccc1C2=O (centres undefined) | -36.6% (active) |
| O=S(=O)(NCCCNc1nccc(-c2[nH]c(-c3ccccc3)nc2-c2ccc(Cl)c(O)c2)n1)c1cccc(F)c1 | 50.9% (inactive) |
| COc1ccc2c(c1OC)C(=O)O[C@@H]2[C@H]1c2c(c(C#CC#Cc3ccc(F)c(F)c3)c3c(c2OC)OCO3)CCN1C | 72.4% (inactive) |
| COC(=O)/C=C1\S/C(=N\Nc2ccc([N+](=O)[O-])cc2[N+](=O)[O-])N(C2CCCCC2)C1=O | 45.1% (inactive) |
| CSc1nc2ncncc2[nH]1 | 103% (inactive) |
| COc1cnc2c(c1)C(=O)c1c-2n(CCCN2CCCC2)c(=O)c2cc(F)ccc12 | -29.5% (active) |
| c1ccc2nc(N3CCOCC3)c(N3CCCCC3)nc2c1 | 94% (inactive) |
| Cc1cnc(C=O)c2cccc([N+](=O)[O-])c12 | 89.7% (inactive) |
| C[N+](C)=c1ccc2nc3c(cc(Nc4ccccc4)c4ccccc43)oc-2c1 | -14.8% (active) |
| C=C1C(=O)O[C@H]2[C@H]1CC/C(CNC(=O)/C=C/c1ccccc1F)=C\CC[C@@]1(C)O[C@@H]21 | -45.5% (active) |
| O=[N+]([O-])c1ccc(/C=N\Nc2ccccc2)cc1 | 94.7% (inactive) |
| COc1nc2ccccc2cc1-c1nc2c(cnn2-c2ccccc2)c(=O)[nH]1 | 35.9% (inactive) |
